For 20 compounds, growth inhibition results are on record in PubChem BioAssay (NCI).

Test [1] is described as follows: NCI Yeast Anticancer Drug Screen. Data for the rad50 strain (AID 155).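 Further: 0% = growth of vehicle-only cultures of the same strain.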 Particulars: S. cerevisiae rad50 strain growth inhibition; at 50.0 µM; active compounds read high. The method in brief: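 A DNA repair-deficient yeast mutant serves as the test organism; compound-induced growth inhibition is calculated against vehicle-treated cells.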
Test [2] in a line: NCI Yeast Anticancer Drug Screen. Data for the mec2-1 strain (AID 157). Particulars: S. cerevisiae mec2-1 strain, at 50.0 µM, active compounds read high. The method in brief:
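Strain: mec2-1 (DNA repair/cell cycle alteration). Compound exposure, then growth measured; inhibition expressed relative to vehicle.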

Test [3] in a line: NCI Yeast Anticancer Drug Screen. Data for the sgs1 mgt1 strain (AID 161).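 Further: 0% = growth of cultures given vehicle only.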 Particulars: S. cerevisiae sgs1 mgt1 strain, at 50.0 µM, active compounds read high. In outline:
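Mutant yeast exposed to compound; growth scored against vehicle-only wells.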

Test [4] can be described thus: NCI Yeast Anticancer Drug Screen. Data for the cln2 rad14 strain (AID 165).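 Further: 0% = growth equal to vehicle treated cultures.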 Particulars: S. cerevisiae cln2 rad14 strain, at 50.0 µM, active compounds read high. In outline:
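Compounds are applied to the cln2 rad14 yeast strain, and growth is then compared with that of vehicle-treated cultures to give inhibition.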

A short description of test [5]: NCI Yeast Anticancer Drug Screen. Data for the bub3 strain (AID 167). Particulars: S. cerevisiae bub3 mutant strain, at 50.0 µM, active compounds read high. In outline: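 Inhibition values come from growth of compound-treated mutant yeast normalised to vehicle-treated controls.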
Test [6] is described as follows: NCI Yeast Anticancer Drug Screen. Data for the mlh1 rad18 strain (AID 175). Particulars: S. cerevisiae mlh1 rad18 strain growth inhibition; at 50.0 µM; active compounds read high. In outline: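 Read-out is yeast growth inhibition, calculated against vehicle-only controls. The compound was applied to a strain engineered with DNA damage repair alterations.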

About 79,000 compounds went through this panel and 15% of them were active in at least one assay; those are over-represented in the sample as a whole. Unmarked numbers belong to inactive results. Active and inactive are the calls of the source. No stated cut-off is given here; in the data, active means growth inhibition above about 70%; inactive means the rest.

On to `Fc1ccc(-c2ccc(Br)cc2)cc1`, for which the growth inhibition in test [1] is 3.95%; in test [2], 3.4%; in test [3], 2.05%; in test [4], -44%; in test [5] it was 17%; in test [6] it was -3.65%.
Regarding `CCC1(CC)NC(=S)NC1=S`, the growth inhibition in test [1] is 24.5%; in test [2] it was 7.4%; in test [3], 26.4%; in test [4], 10%; in test [5], 16.4%; in test [6], 20%.
As to `COc1ccc(OC)c(NC(=O)NN(C)C)c1`, the growth inhibition in test [1] was -31.4%; in test [2] it was -38.8%; in test [3], -2.25%; in test [4] it was 7.95%; in test [5], -21.1%; in test [6] it was -21.6%.
As to `O=C(CC(C(=O)c1cccs1)c1ccsc1)c1cccs1` (stereo not given), the growth inhibition was -23.8% in test [1]; -22.6% in test [2]; 0.85% in test [3]; 21% in test [4]; 25.8% in test [5]; -38.7% in test [6].
`CCCCC(C(C)=O)C(=O)CC` (stereo not given): the growth inhibition is 26.4% in test [1]; -25% in test [2]; 8.8% in test [3]; -23.2% in test [4]; -20.5% in test [5]; 13.1% in test [6].
Take `COc1c(-c2ccccc2)c(=O)n2c3cc(C)c(C)cc3n(C)c2c1C#N`: the growth inhibition in test [1] is -13.4%; in test [2] it was -0.4%; in test [3], 18.5%; in test [4] it was -13.9%; in test [5] it was -31.1%; in test [6], -2.85%.
As for `Cc1ccc(N=NC2Sc3nc4ccccc4n3C2=O)cc1` (stereo not given), the growth inhibition in test [1] was -7.1%; in test [2] it was 9.75%; in test [3] it was -0.7%; in test [4] it was -35.5%; in test [5], 16.3%; in test [6], 13.2%.
Take `COc1cccc(CN2CCCN(Cc3cccc(OC)c3O)C2c2ccccc2)c1O`: the growth inhibition was 22.1% in test [1]; 3.2% in test [2]; 1.8% in test [3]; -6.45% in test [4]; 0.9% in test [5]; 12.4% in test [6].
Regarding `CC(C)(C)c1cc(CCC(=O)Nc2ccc(Cl)cc2)[nH]c(=S)n1`, the growth inhibition is 1.85% in test [1]; -16.1% in test [2]; 0.4% in test [3]; -8.85% in test [4]; -5.85% in test [5]; -14.8% in test [6].
As for `CCOC(=O)C1=C(C)NC(=O)NC1c1ccc(OC)cc1OC` (stereo not given), the growth inhibition was -2.15% in test [1]; -25.6% in test [2]; -11.7% in test [3]; 18.6% in test [4]; -18% in test [5]; -6.5% in test [6].
As to `COc1ccccc1NC(=O)C(=O)C1C(=O)Nc2ccccc2S1=O` (stereo not given), the growth inhibition was -14.3% in test [1]; -21.1% in test [2]; -44.6% in test [3]; 2.45% in test [4]; -41% in test [5]; -45.5% in test [6].
In the case of `Nc1nc2ccccc2[nH]1`, the growth inhibition in test [1] is 2.2%; in test [2], -0.3%; in test [3], -17.7%; in test [4], 0.8%; in test [5] it was -11.8%; in test [6], 6.95%.
Consider `CN1CCC(C)(c2ccccc2)C(=O)C1` (stereo not given), for which the growth inhibition is 2% in test [1]; 3.85% in test [2]; 11% in test [3]; -28.6% in test [4]; -10.3% in test [5]; 12.7% in test [6].
For `CCCCc1c2c(nc3c1CCCC3O)CCCC2` (stereo not given), the growth inhibition is -40.4% in test [1]; -63% in test [2]; -13.9% in test [3]; 13.2% in test [4]; -8.1% in test [5]; -23.9% in test [6].
In the case of `N#Cc1nc(CCCCCN2C(=O)c3ccccc3C2=O)oc1N`, the growth inhibition in test [1] is -8.9%; in test [2] it was 9.2%; in test [3], -23.1%; in test [4], -4.1%; in test [5], -28.6%; in test [6] it was -68.8%.
With `CC(=O)c1ccc2ccccc2c1O`, the growth inhibition in test [1] was 2.6%; in test [2], -11.7%; in test [3], -25.5%; in test [4] it was -11.1%; in test [5], -3%; in test [6] it was -5.45%.
For `CC1C2(C)OC(=N)C(C#N)(C(c3ccco3)O2)C1(C#N)C#N` (stereo not given), the growth inhibition in test [1] is 6.75%; in test [2], 3.1%; in test [3], -6.55%; in test [4] it was 5.95%; in test [5], -9.65%; in test [6], -1.4%.
`COc1c(C)cc2c(C(C)C)c(O)c(O)c(C=O)c2c1O`: the growth inhibition was 86.1% (active) in test [1]; 88.2% (active) in test [2]; 80.5% (active) in test [3]; 79% (active) in test [4]; 80.8% (active) in test [5]; 76.3% (active) in test [6].
With `COC1(OC)c2no[n+]([O-])c2CCC1O` (stereo not given), the growth inhibition is -6.6% in test [1]; -17.4% in test [2]; -24.1% in test [3]; 10% in test [4]; 4% in test [5]; -4.45% in test [6].
Consider `CCNC(=O)CCC(NS(=O)(=O)c1ccc(NC(=O)c2ccc(Cl)cc2)cc1)C(=O)O` (stereo not given), for which the growth inhibition in test [1] is 0.8%; in test [2], -4.95%; in test [3], -26%; in test [4], -4.6%; in test [5], 0.1%; in test [6] it was -1.9%.
